Results taken from PubChem BioAssay (NCI).
The panel holds about 83,000 compounds, 20% with a hit somewhere; the sample as a whole holds those more often.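 The endpoint reported here, percent growth, reads 100 for growth as untreated, 0 for no net growth and -100 for all cells dead.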 Active and inactive are the calls of the source. Rule for the calls: active = growth percent below 10; inactive = the rest.

These molecules were tested on MDA-MB-468 breast (assay: NCI-60 one-dose screen, 48 h (100 = growth as untreated, 0 = no growth, -100 = all killed)). Conditions: 10 µM unless noted.

Row | Structure (SMILES) | growth
1 | Cc1nc(/N=C(\N)NC(=O)Nc2ccccc2Cl)sc1C | 2.23% (active)
2 | Cn1cccc1C(=O)C1C(c2cccc([N+](=O)[O-])c2)C2C3CCCCC3CN2C12C(=O)Nc1ccc(Cl)cc12 (stereo unspecified) | 32% (inactive)
3 | CC(=O)ON1CCCC(P(=O)(OCOC(=O)C(C)(C)C)OCOC(=O)C(C)(C)C)C1=O (stereo unspecified) | -21.2% (active)
4 | COc1ccc(-c2cc(C(=O)N=Nc3c(O)[nH]c4ccccc34)no2)cc1 | 106% (inactive)
5 | Cc1ccc(Cl)cc1NC(=O)CCl | 73.5% (inactive)
6 | COc1cc(/C=N\Nc2ccccc2)ccc1OC(=O)c1ccccc1 | 44.2% (inactive)
7 | COc1cc(-c2cc(/C=C3\CCCCC3=O)[nH]n2)cc(OC)c1OC | 85.2% (inactive)
8 | O=c1c2ccccc2oc2ccc(OCCCCCCN3CCCCCC3)cc12 | 20.2% (inactive)
9 | c1ccc(-c2cc3n4c(-c5ccccc5)nn(-c5ccccc5)c4cnc-3n2)cc1 | 70.2% (inactive)
10 | CC1(C)CCCN1CCCN1c2ccccc2Sc2ccc(Cl)cc21 | 37.6% (inactive)
11 | CCN(CC)CCn1c2ccc(O)cc2c2sc3cc(O)ccc3c(=O)c21 | 47.8% (inactive)
12 | Cc1cc(N(CCCNc2ccnc3cc(Cl)ccc23)Cc2ccccn2)nc(N2CCOCC2)n1 | 78.8% (inactive)
13 | O=C(O)/C(=C/c1ccc(O)cc1)c1ccccc1 | 96.9% (inactive)
14 | C[C@]12C[C@@H](c3ccoc3)OC(=O)[C@@H]1CC[C@]1(C)[C@@H]2CC[C@@H](O)[C@]1(C)O | 88.3% (inactive)
15 | Cc1cc(Br)c2nsnc2c1[N+](=O)[O-] | -24.6% (active)
16 | Nc1ncnc2[nH]ncc12 | -20.3% (active)
17 | CN(CCC#N)c1ccc(/C=C2\NC(=O)NC2=O)cc1 | 110% (inactive)
18 | CCOC(=O)c1c2c(n3ccc(NC(=O)CCN4CCCC4)cc13)C(=O)c1ncccc1C2=O | -82% (active)
19 | CC(=O)Oc1ccc(C2(c3ccc(OC(C)=O)cc3)C(=O)Nc3ccccc32)cc1 | 46.2% (inactive)
20 | Cc1sc2c(c1C)c(=O)nc1c(-c3nc4ccccc4s3)n[nH]n12 | 101% (inactive)
21 | Cc1nn(-c2ccccc2)c2c1C(c1ccc([N+](=O)[O-])cc1)C(C#N)=C(N)O2 (stereo unspecified) | 108% (inactive)
22 | O=C(/C=C\c1ccc(NCc2ccc(C(=O)O)cc2)cc1)CCl | 76.7% (inactive)
23 | COc1nc2ccccc2s1 | 113% (inactive)
24 | O=c1[nH]ncc(Br)c1Br | -15.7% (active)
25 | COc1cc2oc(-c3cccc(C(=O)Nc4ccc5c(c4)OCO5)c3)cc(=O)c2c(O)c1OC | 54.6% (inactive)
26 | Brc1cccc(-c2cc(-c3ccc4c(c3)OCCO4)[nH]n2)c1 | 2.79% [25 µM] (active)
